Our source for the cell viability, % of control (lower = more cytotoxic) values is PubChem BioAssay (NCATS).

Molecules are shown by their SMILES. Non-standard residues stand in square brackets, D forms with d. Residues, ends and D or L forms follow the SMILES beside them. *: point of attachment. Sta = CC(C)C[C@H](N)[C@@H](O)CC(=O)O; Isovaleryl = CC(C)CC(=O)*

This assay in a line: High-throughput drug toxicity screening in the BPDCN cell line Gen2.2 (AID 1224824). As to conditions: Gen2.2 BPDCN cells; at 45.8 µM (top of the series) unless noted. From the text: Blastic plasmacytoid dendritic cell neoplasm (BPDCN) is a rare, aggressive and largely incurable hematologic malignancy originating from plasmacytoid dendritic cells (pDCs). Although an initial response to chemotherapy is common, BPDCN prognosis is extremely poor and most patients relapse with drug-resistant disease leading to a median overall survival of ~1 year after diagnosis. To explore novel potential therapeutic strategies in BPDCN, we performed a high-throughput drug toxicity screening in BPDCN cell liens, using of a library of 1,912 small molecules, enriched for compounds that are either approved or in early stages of development for cancer therapy.
A total of 500 exponentially growing Gen2.2 cells were seeded per well in 5 uL of media (RPMI + Glutamine, without phenol red plus10% FBS and 1X Pen/Strep) into 1536-well solid white high base tissue culture treated Greiner One Bio Plates (789173-F), using a multidrop combi dispenser and a small sterile cassette. Compounds and controls totaling 23nL per well (negative control DMSO and positive control 9.2 uM Bortezomib-final) were immediately added to the plates using a 1536 head pin tool from Kalypsys. The plates were then covered with stainless steel gasket lids from Kalypsys and incubated for 48 hours at 37C under 95% relative humidity with 5% CO2. After 48 hours, the plates were removed and allowed to reach room temperature before 3 uL of Cell Titer Glo reagent (Promega) were added using an Aurora Flying Reagent Dispenser Bioraptor. The plates were then spun at 1000 rpms to remove bubbles and incubated for 15 minutes at room temperature before reading on a ViewLux using a luminescent filter with a 10 second exposure. The relative luciferase units were used to calculated percent activity using DMSO as 100% and Bortezomib as 0%.
For `CN(C)[C@@H](CCOc1cccc2ccccc12)c1ccccc1`, the cell viability, % of control (lower = more cytotoxic) was 165%.
In the case of `C=CCc1cc(OC)c(O)c(C(=O)NCCO)c1`, the cell viability, % of control (lower = more cytotoxic) is 134%.
With `CN(C)CCCC1(c2ccc(F)cc2)OCc2cc(C#N)ccc21` (stereo not given), the cell viability, % of control (lower = more cytotoxic) was 120%.
The figure for `CN(C)C(=O)COC(=O)Cc1ccc(OC(=O)c2ccc(N=C(N)N)cc2)cc1` is 129%.
As to `Cc1ccc(C(=O)c2cc(O)c(O)c([N+](=O)[O-])c2)cc1`, the cell viability, % of control (lower = more cytotoxic) was found to be 52.4%.
To `Cc1ncc([N+](=O)[O-])n1CC(C)O` (stereo not given) belongs 120%; to `Cc1cc(O)c2c(c1)C(=O)c1cc(O)cc(O)c1C2=O`, 207%; to `O=C(O)c1cn(-c2ccc(F)cc2)c2cc(N3CCNCC3)c(F)cc2c1=O`, 47.7%.
To `COc1cc2c(N3CCN(C(=O)Nc4ccc(OC(C)C)cc4)CC3)ncnc2cc1OCCCN1CCCCC1` belongs 7.51%; to `CC(C)CC(=O)N[C@H](C(=O)N[C@H](C(=O)N[C@@H](CC(C)C)[C@@H](O)CC(=O)N[C@@H](C)C(=O)N[C@@H](CC(C)C)[C@@H](O)CC(=O)O)C(C)C)C(C)C` (Isovaleryl-VV[Sta]A[Sta]-OH), 72.5%; to `CC1(C)C(=O)N(CCN2CCC(C(=O)c3ccc(F)cc3)CC2)c2ccccc21`, 37.4%.
For `CCCc1cc(=O)[nH]c(=S)[nH]1`, the cell viability, % of control (lower = more cytotoxic) stood at 62.4%.
To `CC(C)Oc1ccc2c(=O)c(-c3ccccc3)coc2c1` belongs 181%.
For the molecule `Clc1ccc(C(Cn2ccnc2)OCc2ccsc2Cl)c(Cl)c1` (stereo not given), the cell viability, % of control (lower = more cytotoxic) turned out to be 75.4%.
As to `CC1=C(C(=O)O)N2C(=O)[C@@H](NC(=O)[C@H](N)C3=CCC=CC3)[C@H]2SC1`, the cell viability, % of control (lower = more cytotoxic) was determined as 145%.
To `CCCS(=O)c1ccc2nc(NC(=O)OC)[nH]c2c1` (stereo not given) belongs 32.3%; to `N[C@@H](Cc1cc(I)c(Oc2cc(I)c(O)c(I)c2)c(I)c1)C(=O)O`, 163%.
On to `Nc1ccn([C@@H]2O[C@H](CO)[C@@H](O)C2O)c(=O)n1` (stereo not given in full), for which the cell viability, % of control (lower = more cytotoxic) came to 225%.
Turning to `C[C@H](Cc1ccc(O)c(O)c1)[C@@H](C)Cc1ccc(O)c(O)c1`, the cell viability, % of control (lower = more cytotoxic) was found to be 7.79%.
For `C[C@]12CCC(=O)C=C1CC[C@@H]1[C@H]2[C@@H](O)C[C@@]2(C)[C@H]1CC[C@]2(O)C(=O)CO`, the cell viability, % of control (lower = more cytotoxic) was 208%.
In the case of `COc1ccc2cc([C@H](C)C(=O)O)ccc2c1`, the cell viability, % of control (lower = more cytotoxic) was determined as 127%.
The figure for `CCCCCCCCOc1ccccc1C(=O)Nc1ccc(C(=O)OCC[N+](C)(CC)CC)cc1` is 52.3%; for `O=C1c2c(O)cc(O)cc2OC(c2ccc(O)c(O)c2)C1O` (stereo not given) it is 155%.
To `CC(S)C(=O)NCC(=O)O` (stereo not given) belongs 104%; to `COC(=O)C1=C(C)NC(C)=C(C(=O)OCCCN2CCC(c3ccccc3)(c3ccccc3)CC2)C1c1cccc([N+](=O)[O-])c1` (stereo not given), 109%.
As to `O=C(c1ccccc1)c1ccc2n1CCC2C(=O)O` (stereo not given), the cell viability, % of control (lower = more cytotoxic) was found to be 14.8%.
Take `CCCCc1ccc2nc(NC(=O)OC)[nH]c2c1`: the cell viability, % of control (lower = more cytotoxic) worked out at 47.1%.
The figure for `Nc1cccc2c1CN(C1CCC(=O)NC1=O)C2=O` (stereo not given) is 178% [at 92.2 µM]; for `CCCCC(CC)COC(=O)C(C#N)=C(c1ccccc1)c1ccccc1` (stereo not given) it is 157%; for `Clc1ccc2c(N3CCN(CCCN4CCN(c5ccnc6cc(Cl)ccc56)CC4)CC3)ccnc2c1` it is 88.7% [at 23.2 µM].
Consider `Cc1cc(=O)c2c(O)c3c(O)cc(=O)c4c3c3c(cc(O)c1c23)C(C)(C)C=4O`, for which the cell viability, % of control (lower = more cytotoxic) stood at 130%.
Consider `Clc1ccc(C(Cn2ccnc2)OCc2c(Cl)cccc2Cl)c(Cl)c1` (stereo not given), for which the cell viability, % of control (lower = more cytotoxic) is 327%.
Take `Cc1cccc(C)c1OCC(=O)N[C@@H](Cc1ccccc1)[C@@H](O)C[C@H](Cc1ccccc1)NC(=O)[C@H](C(C)C)N1CCCNC1=O`: the cell viability, % of control (lower = more cytotoxic) is 28%.
The figure for `CC(=O)NC[C@H]1CN(c2ccc(N3CCOCC3)c(F)c2)C(=O)O1` is 81.5%; for `O=C(CCc1ccc(O)cc1)c1c(O)cc(O)cc1O` it is 141%; for `CCc1nc(N)nc(N)c1-c1ccc(Cl)cc1` it is 136%.
To `CCN(CC)CCOc1ccc(Nc2ncc3cc(-c4c(Cl)cccc4Cl)c(=O)n(C)c3n2)cc1` belongs 4.53%.
`O=C(NOCC1CC1)c1ccc(F)c(F)c1Nc1ccc(I)cc1Cl`: the cell viability, % of control (lower = more cytotoxic) worked out at 6.36%.
In the case of `O=c1ccc2ccc(O)c(O)c2o1`, the cell viability, % of control (lower = more cytotoxic) came to 42.5%.
Turning to `COc1cc2c(cc1OC)C1CC(=O)C(CC(C)C)CN1CC2` (stereo not given), the cell viability, % of control (lower = more cytotoxic) was 141%.
